{"source": "the supplement of paper PMC8728848", "test_in_all_cases": "glycan array binding signal (z-score within array); higher = stronger binding", "details_in_all_cases": "glycan notation: IUPAC condensed, linker removed", "key": {"[1]": {"biological_target": "Fuc(a1-2)Gal(b1-3)GalNAc(b1-3)Gal(a1-4)Gal(b1-4)Glc", "outline": "(§1)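 Arrays were curated from the Consortium for Functional Glycomics database, 3228 in total, and kept only where the protein sequence was available. Binding is expressed as a within-array Z-score. This score was averaged across arrays of the same protein sequence at different concentrations or buffers and across linkers, and negative values can be read as non-binding.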"}, "[2]": {"biological_target": "Fuc(a1-2)Gal(b1-3)GlcNAc(b1-3)[Fuc(a1-2)Gal(b1-3)GlcNAc(b1-6)]GalNAc", "outline": "as §1"}, "[3]": {"biological_target": "Fuc(a1-2)Gal(b1-4)[Fuc(a1-3)]GlcNAc", "outline": "as §1"}, "[4]": {"biological_target": "Fuc(a1-2)[Gal(a1-3)]Gal(b1-4)GlcNAc(b1-2)Man(a1-3)[Fuc(a1-2)[Gal(a1-3)]Gal(b1-4)GlcNAc(b1-2)Man(a1-6)]Man(b1-4)GlcNAc(b1-4)GlcNAc", "outline": "as §1"}, "[5]": {"biological_target": "Fuc(a1-2)[Gal(a1-3)]Gal(b1-4)[Fuc(a1-3)]GlcNAc(b1-3)GalNAc", "outline": "as §1"}, "[6]": {"biological_target": "Fuc(a1-2)[GalNAc(a1-3)]Gal(b1-3)GlcNAc", "outline": "as §1"}, "[7]": {"biological_target": "Fuc(a1-3)[Gal(b1-4)]GlcNAc(b1-3)GalNAc", "outline": "as §1"}, "[8]": {"biological_target": "Fuc(a1-3)[Gal3S(b1-4)]GlcNAc", "outline": "as §1"}, "[9]": {"biological_target": "Gal(a1-3)Gal(b1-3)GlcNAc(b1-2)Man", "outline": "as §1"}, "Gal(a1-6)Glc": {"biological_target": "Gal(a1-6)Glc", "outline": "as §1"}, "[10]": {"biological_target": "Gal(b1-3)GlcNAc(a1-6)Gal(b1-4)GlcNAc", "outline": "as §1"}, "[11]": {"biological_target": "Gal(b1-4)GlcNAc(b1-2)Man(a1-3)[Gal(b1-4)GlcNAc(b1-2)Man(a1-6)][Gal(b1-4)GlcNAc(b1-4)]Man(b1-4)GlcNAc(b1-4)[Fuc(a1-6)]GlcNAc", "outline": "as §1"}, "[12]": {"biological_target": "Gal(b1-4)GlcNAc(b1-2)Man(a1-3)[Gal(b1-4)GlcNAc(b1-2)Man(a1-6)][GlcNAc(b1-4)]Man(b1-4)GlcNAc(b1-4)[Fuc(a1-6)]GlcNAc", "outline": "as §1"}, "[13]": {"biological_target": "Gal(b1-4)GlcNAc(b1-2)[Gal(b1-4)GlcNAc(b1-6)]Man(a1-6)[GlcNAc(b1-4)][Gal(b1-4)GlcNAc(b1-2)Man(a1-3)]Man(b1-4)GlcNAc(b1-4)GlcNAc", "outline": "as §1"}, "[14]": {"biological_target": "Gal(b1-4)GlcNAc(b1-3)Gal(b1-3)GalNAc", "outline": "as §1"}, "[15]": {"biological_target": "Gal(b1-4)GlcNAc(b1-3)Gal(b1-4)GlcNAc(b1-2)Man(a1-3)[Gal(b1-4)GlcNAc(b1-3)Gal(b1-4)GlcNAc(b1-2)Man(a1-6)]Man(b1-4)GlcNAc(b1-4)[Fuc(a1-6)]GlcNAc", "outline": "as §1"}, "Gal3S(b1-3)GalNAc": {"biological_target": "Gal3S(b1-3)GalNAc", "outline": "as §1"}, "[16]": {"biological_target": "GlcA3S(b1-3)Gal(b1-4)GlcNAc(b1-2)Man", "outline": "as §1"}, "[17]": {"biological_target": "GlcNAc(a1-4)Gal(b1-4)GlcNAc(b1-3)Gal(b1-4)Glc", "outline": "as §1"}, "[18]": {"biological_target": "GlcNAc(a1-4)Gal(b1-4)GlcNAc(b1-3)Gal(b1-4)[Fuc(a1-3)]GlcNAc(b1-3)Gal(b1-4)[Fuc(a1-3)]GlcNAc", "outline": "as §1"}, "[19]": {"biological_target": "GlcNAc(b1-2)Man(a1-3)[GlcNAc(b1-2)Man(a1-6)]Man(b1-4)GlcNAc(b1-4)[Fuc(a1-6)]GlcNAc", "outline": "as §1"}, "[20]": {"biological_target": "GlcNAc(b1-2)[GlcNAc(b1-4)]Man(a1-3)[GlcNAc(b1-4)][GlcNAc(b1-2)[GlcNAc(b1-6)]Man(a1-6)]Man(b1-4)GlcNAc(b1-4)[Fuc(a1-6)]GlcNAc", "outline": "as §1"}, "[21]": {"biological_target": "GlcNAc(b1-2)[GlcNAc(b1-6)]Man(a1-6)[GlcNAc(b1-2)Man(a1-3)]Man(b1-4)GlcNAc(b1-4)GlcNAc", "outline": "as §1"}, "[22]": {"biological_target": "GlcNAc(b1-3)Gal(b1-4)GlcNAc(b1-2)Man(a1-3)[GlcNAc(b1-3)Gal(b1-4)GlcNAc(b1-2)Man(a1-6)]Man(b1-4)GlcNAc(b1-4)GlcNAc", "outline": "as §1"}, "[23]": {"biological_target": "GlcNAc(b1-3)Gal(b1-4)GlcNAc(b1-3)Gal(b1-4)GlcNAc", "outline": "as §1"}, "[24]": {"biological_target": "GlcNAc(b1-3)Gal(b1-4)GlcNAc(b1-3)Gal(b1-4)GlcNAc(b1-2)Man(a1-3)[GlcNAc(b1-3)Gal(b1-4)GlcNAc(b1-3)Gal(b1-4)GlcNAc(b1-2)Man(a1-6)]Man(b1-4)GlcNAc(b1-4)[Fuc(a1-6)]GlcNAc", "outline": "as §1"}, "[25]": {"biological_target": "GlcNAc(b1-3)[GlcNAc(b1-6)]GalNAc", "outline": "as §1"}, "[26]": {"biological_target": "Kdn(a2-3)Gal(b1-4)[Fuc(a1-3)]GlcNAc", "outline": "as §1"}, "Man(b1-4)GlcNAc": {"biological_target": "Man(b1-4)GlcNAc", "outline": "as §1"}, "[27]": {"biological_target": "Neu5Ac(a2-3)Gal(b1-3)GlcNAc6S", "outline": "as §1"}}, "note": "The sample as a whole holds a higher share of the strongest signals than the screen did.", "data": [{"binder": "Clec18Av1 (Homo sapiens), A5D8T8 (protein) MLHPETSPGRGHLLAVLLALLGTAWAEVWPPQLQEQAPMAGALNRKESFLLLSLHNRLRSWVQPPAADMRRLDWSDSLAQLAQARAALCGTPTPSLASGLWRTLQVGWNMQLLPAGLVSFVEVVSLWFAEGQRYSHAAGECARNATCTHYTQLVWATSSQLGCGRHLCSAGQAAIEAFVCAYSPRGNWEVNGKTIVPYKKGAWCSLCTASVSGCFKAWDHAGGLCEVPRNPCRMSCQNHGRLNISTCHCHCPPGYTGRYCQVRCSLQCVHGRFREEECSCVCDIGYGGAQCATKVHFPFHTCDLRIDGDCFMVSSEADTYYRARMKCQRKGGVLAQIKSQKVQDILAFYLGRLETTNEVIDSDFETRNFWIGLTYKTAKDSFRWATGEHQAFTSFAFGQPDNHGFGNCVELQASAAFNWNDQRCKTRNRYICQFAQEHISRWGPGS", "values": [{"measurement": "glycan array binding signal (z-score)", "setting": "[1]", "value": -0.849}, {"measurement": "glycan array binding signal (z-score)", "setting": "[2]", "value": 4.48}, {"measurement": "glycan array binding signal (z-score)", "setting": "[3]", "value": -0.818}, {"measurement": "glycan array binding signal (z-score)", "setting": "[4]", "value": 3.05}, {"measurement": "glycan array binding signal (z-score)", "setting": "[5]", "value": -0.446}, {"measurement": "glycan array binding signal (z-score)", "setting": "[6]", "value": -0.502}, {"measurement": "glycan array binding signal (z-score)", "setting": "[7]", "value": 1.02}, {"measurement": "glycan array binding signal (z-score)", "setting": "[8]", "value": -0.843}, {"measurement": "glycan array binding signal (z-score)", "setting": "[9]", "value": 3.22}, {"measurement": "glycan array binding signal (z-score)", "setting": "Gal(a1-6)Glc", "value": -0.747}, {"measurement": "glycan array binding signal (z-score)", "setting": "[10]", "value": 4.04}, {"measurement": "glycan array binding signal (z-score)", "setting": "[11]", "value": 2.24}, {"measurement": "glycan array binding signal (z-score)", "setting": "[12]", "value": 0.712}, {"measurement": "glycan array binding signal (z-score)", "setting": "[13]", "value": 3.23}, {"measurement": "glycan array binding signal (z-score)", "setting": "[14]", "value": 3.37}, {"measurement": "glycan array binding signal (z-score)", "setting": "[15]", "value": 2.85}, {"measurement": "glycan array binding signal (z-score)", "setting": "Gal3S(b1-3)GalNAc", "value": -0.82}, {"measurement": "glycan array binding signal (z-score)", "setting": "[16]", "value": -0.197}, {"measurement": "glycan array binding signal (z-score)", "setting": "[17]", "value": -0.356}, {"measurement": "glycan array binding signal (z-score)", "setting": "[18]", "value": 4.79}, {"measurement": "glycan array binding signal (z-score)", "setting": "[19]", "value": 3.54}, {"measurement": "glycan array binding signal (z-score)", "setting": "[20]", "value": -0.868}, {"measurement": "glycan array binding signal (z-score)", "setting": "[21]", "value": -0.432}, {"measurement": "glycan array binding signal (z-score)", "setting": "[22]", "value": 1.53}, {"measurement": "glycan array binding signal (z-score)", "setting": "[23]", "value": -0.861}, {"measurement": "glycan array binding signal (z-score)", "setting": "[24]", "value": -0.74}, {"measurement": "glycan array binding signal (z-score)", "setting": "[25]", "value": -0.808}, {"measurement": "glycan array binding signal (z-score)", "setting": "[26]", "value": 0.16}, {"measurement": "glycan array binding signal (z-score)", "setting": "Man(b1-4)GlcNAc", "value": -0.825}, {"measurement": "glycan array binding signal (z-score)", "setting": "[27]", "value": -0.859}]}]}
